Test results from PubChem BioAssay (NCI).
This is part of a sample that, as a whole, favours compounds with a hit. Of some 83,000 tested, about 20% had one in any assay.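 Plates (96-well) were seeded with cells, treated with compound at one concentration, and incubated for 48 hours before percent growth was determined.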 Activity calls are given as the source filed them. How the source made its calls: active means growth percent below 10; inactive means the rest.

tested on: MDA-MB-468 breast; assay: NCI-60 one-dose screen, 48 h (100 = growth as untreated, 0 = no growth, -100 = all killed); settings: 10 µM unless noted

Compound	growth
NC(=O)c1c(NC(=O)c2ccc(C(F)(F)F)cc2)sc2c1CCC(=O)C2	-30.7% (active)
CC(=O)O[C@]1(C)C[C@H](O)[C@]2(O)C=CO[C@H](O[C@@H]3O[C@H](CO)[C@@H](O)[C@H](O)[C@H]3O)[C@@H]21	96.8% (inactive)
Nc1n[nH]c2cccc(C#Cc3cccc(NC(=O)c4cc(N5CCOCC5)cc(C(F)(F)F)c4)c3)c12	85.6% (inactive)
Cc1cccc(Cc2cnc(NC(=O)c3ccc4nnsc4c3)s2)c1	94.8% (inactive)
N/C(=N\C(N)=N\c1nc2ccccc2s1)c1ccncc1Cl	90.3% (inactive)
CCN(CC)c1cc(C)c2cc(NC(=O)c3cccc(OC)c3)ccc2n1	83.9% (inactive)
CCN(CC)CCCC(C)Nc1ccc2ccc(Cl)cc2n1 (centres undefined)	77.8% (inactive)
N=C(N)c1ccc(-c2ccc(-c3ccccc3)s2)cc1	-39.2% (active)
CCCCN1C(=O)/C(=c2\sc3n(c2=O)C2C(NN=3)N(CC)C(=O)N2CC)c2cc(Cl)ccc21 (centres undefined)	56.2% (inactive)
COc1ccc(-c2cc(-c3cccnc3)nc3sc4c(=O)[nH]c(-c5ccc(Cl)cc5)nc4c23)cc1OC	97.8% (inactive)
O=S(=O)(O)c1ccc(O)c2ccccc12	104% (inactive)
Cc1nc2sc(C(=O)Nc3cccc4ccccc34)c(N)c2cc1C(=O)c1ccccc1	5.45% (active)
Fc1ccccc1CSc1ncnc2nc[nH]c12	97.6% (inactive)
C[C@H]1[C@@H]2[C@H]3CC[C@@H]4[C@@]5(C)Cc6c([nH]c7ccccc67)C(C)(C)[C@@H]5CC[C@@]4(C)[C@]3(C)CC[C@]23CO[C@]1(C)[C@@H](C(=O)/C=C/c1ccccn1)C3	99.3% (inactive)
